Data from paper PMC5540273 (PLoS ONE, 2017).

Columns and labels:
Conditions in all cases: concentration: 1 μM,replicates: in singlicate; n = 1
[1] = tested on: RPS6KA4(Kin.Dom.1-N-terminal)
[2] = tested on: RPS6KA4(Kin.Dom.2-C-terminal)
[3] = tested on: RPS6KA5(Kin.Dom.1-N-terminal)
[4] = tested on: RPS6KA5(Kin.Dom.2-C-terminal)
[5] = tested on: T1, RSK1(Kin.Dom.1-N-terminal)
T1 construct: gene RPS6KA1

[6] = tested on: T2, RSK1(Kin.Dom.2-C-terminal)
T2 construct: gene RPS6KA1

[7] = tested on: T3, RSK2(Kin.Dom.1-N-terminal)
T3 construct: gene RPS6KA3

[8] = tested on: T4, RSK2(Kin.Dom.2-C-terminal)
T4 construct: gene RPS6KA3

[9] = tested on: T5, RSK3(Kin.Dom.1-N-terminal)
T5 construct: gene RPS6KA2

[10] = tested on: T6, RSK3(Kin.Dom.2-C-terminal)
T6 construct: gene RPS6KA2
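Further: KINOMEscan kinase panel screen.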

Row | SMILES | %Inh [1] [%] | %Inh [2] [%] | %Inh [3] [%] | %Inh [4] [%] | %Inh [5] [%] | %Inh [6] [%] | %Inh [7] [%] | %Inh [8] [%] | %Inh [9] [%] | %Inh [10] [%]
1 | COc1cc(Nc2nccc(N3CCC(NC(=O)c4cccc(C#N)c4)C3)n2)cc(OC)c1OC (centres unmarked) [GSK1379751] | 0 | 0 | 0 | 34 | 17 | 0 | 0 | 0 | 4 | 0
2 | N#Cc1cccc(C(=O)NC2CCN(c3ccnc(Nc4ccc(F)cc4)n3)C2)c1 (centres unmarked) [GSK1379708] | 0 | 0 | 0 | 0 | 15 | 0 | 0 | 0 | 0 | 0
3 | CCN1CCN(CCCC(=O)Nc2n[nH]c3nc(-c4ccc(O)cc4)c(Br)cc23)CC1 [SB-731579] | 5 | 98.5 | 4 | 0 | 0 | 0 | 13 | 0 | 0 | 30
4 | CS(=O)(=O)c1cccc(CNc2nc(Nc3ccc4c(c3)[C@@H]3C[C@@H]4CNC3=O)ncc2C(F)(F)F)c1 | 33 | 0 | 0 | 46 | 66 | 7 | 84 | 0 | 85 | 13
5 | CCn1c(-c2nonc2N)nc2cncc(Br)c21 [SB-738004] | 3 | 86 |  |  | 0 | 38 | 50 | 27 | 9 | 6
6 | Cl.Cl.NC[C@H](CC1CCCCC1)NC(=O)c1ccc(-c2ccnc3[nH]ccc23)s1 [GSK1581428] | 82 | 79 | 84 | 67 | 23 | 12 | 83 | 0 | 57 | 21
7 | Cn1ccc2ncnc(Oc3ccc(NC(=O)Nc4cccc(C(F)(F)F)c4)c(Cl)c3)c21 | 2 | 0 | 0 | 2 | 0 | 86 | 13 | 16 | 0 | 27
8 | O=C(Nc1n[nH]c2cc(-c3ccco3)ccc12)C1CC1 [SB-737447] | 0 | 18 | 0 | 23 | 16 | 0 | 22 | 0 | 18 | 0
9 | COC(=O)c1cccc(NC(=O)NC2CCN(c3ccnc(NCc4ccc(F)cc4)n3)CC2)c1 [GSK1379860] | 7 | 0 | 7 | 0 | 18 | 0 | 0 | 9 | 3 | 0
10 | CCn1c(-c2nonc2N)nc2cncc(CNC3CCNCC3)c21.Cl [SB-747651] | 44 | 6 | 78 | 0 | 21 | 0 | 16 | 6 | 7 | 9
11 | Cn1ccc2ncnc(Oc3ccc(NC(=O)Nc4cncc(C(F)(F)F)c4)c(Cl)c3)c21 | 0 | 0 | 83 | 6 | 0 | 0 | 0 | 0 | 9 | 0
12 | COC(=O)Nc1nc2cc(Oc3ccc(NC(=O)Nc4cc(C(F)(F)F)ccc4Cl)cc3)ccc2[nH]1.Cl [GW697465] | 0 | 0 | 14 | 0 | 0 | 0 | 0 | 10 | 21 | 13
13 | C[C@@H]1CNc2c(sc3ccc4nc(-c5ccncc5)ccc4c23)C(=O)N1 | 33 | 98.7 | 0 | 0 | 0 | 0 | 4 | 0 | 10 | 33
14 | Cc1ccc(Nc2ccnc(Nc3ccc4c(c3)CS(=O)(=O)C4)n2)cc1O.Cl [GW579362] | 15 | 0 | 0 | 18 | 20 | 7 | 0 | 55 | 47 | 11
15 | c1ccc(Oc2ccc(Nc3ccnc4ccc(-c5ccccn5)cc34)cc2)cc1 [GW407034] | 11 | 0 | 3 | 0 | 10 | 0 | 7 | 8 | 19 | 0
16 | O=C(Nc1cccc(C(F)(F)F)c1)c1cccc(Oc2ccc3nccn3n2)c1 | 9 | 0 | 8 | 0 | 25 | 0 | 10 | 48 | 23 | 68
17 | OCCn1cc(-c2cnc3nnn(Cc4ccc5ncccc5c4)c3n2)cn1 | 1 | 0 | 0 | 2 | 9 | 0 | 0 | 0 | 0 | 0

Row | SMILES | %Inh [1] [%] | %Inh [2] [%] | %Inh [3] [%] | %Inh [4] [%] | %Inh [5] [%] | %Inh [6] [%] | %Inh [7] [%] | %Inh [8] [%] | %Inh [9] [%] | %Inh [10] [%]
18 | Cl.Nc1n[nH]c2cc(-c3ccccn3)ccc12 [GSK2189892] | 15 | 0 | 26 | 0 | 29 | 0 | 0 | 0 | 0 | 0
19 | CC(C(=O)NC1CCN(c2ccnc(Nc3ccc(F)cc3)n2)C1)c1ccc(Cl)cc1 (centres unmarked) [GSK1379713] | 6 | 5 | 0 | 0 | 0 | 0 | 0 | 17 | 0 | 0
20 | CN1CCN(CCCNc2nccc(-c3c(-c4ccc(F)cc4)nn4cc(C(N)=O)ccc34)n2)CC1 [GW622475] | 13 | 0 | 19 | 14 | 28 | 63 | 0 | 100 | 12 | 14
21 | O=C(Nc1ccc(Oc2ccc3nc(NC(=O)C4CC4)cn3n2)c(F)c1)c1cccn(-c2ccccc2)c1=O | 50 | 0 | 0 | 9 | 0 | 0 | 0 | 28 | 0 | 0
22 | O=C(Nc1ccccc1)c1cccc(Oc2ccc3nccn3n2)c1 | 0 | 10 | 0 | 16 | 0 | 100 | 9 | 46 | 24 | 0
23 | CC(=O)c1c(-c2ccncc2)[nH]c(-c2ccncc2)c1C [GW493036] | 34 | 0 | 0 | 61 | 26 | 0 | 0 | 0 | 0 | 7
24 | CN(c1cccc(CNc2nc(Nc3ccc4c(c3)CC(=O)N4)ncc2C(F)(F)F)c1)S(C)(=O)=O | 48 | 3 | 12 | 20 | 67 | 13 | 87 | 23 | 78 | 27
25 | C[C@@H](Oc1cc(-n2cnc3ccc(-c4ccncc4)cc32)sc1C(N)=O)c1ccccc1Cl [GSK483724] | 20 | 0 | 25 | 5 | 40 | 0 | 34 | 0 | 39 | 0
26 | COc1cc2c(Nc3ccc(NC(=O)c4ccccc4)cc3)ncnc2cc1OCCCN1CCOCC1 [GSK301329] | 20 | 0 | 0 | 0 | 11 | 0 | 0 | 1 | 0 | 0
27 | COc1cccc(OC)c1C(=O)Nc1cccc(-c2nn3ccccc3c2-c2ccnc(Nc3cccc(F)c3)n2)c1 [GSK361065] | 8 | 14 | 0 | 0 | 36 | 0 | 0 | 13 | 6 | 15
28 | Cc1n[nH]c2cc(Nc3ccnc(Nc4cccc(CN5CCOCC5)c4)n3)ccc12 [GW682569] | 0 | 0 | 0 | 21 | 3 | 28 | 22 | 20 | 0 | 0
29 | Nc1nccc(-c2ccc3c(N)n[nH]c3c2)n1 [GSK1034945] | 0 | 81 | 7 | 62 | 4 | 32 | 29 | 22 | 31 | 1
30 | COC(=O)c1cccc(NC(=O)NC2CCN(c3ccnc(Nc4cc(OC)c(OC)c(OC)c4)n3)C2)c1 (centres unmarked) [GSK1379767] | 0 | 0 | 0 | 30 | 21 | 5 | 7 | 1 | 9 | 29
31 | NC(=O)Nc1sc(-c2ccc(F)cc2)cc1C(N)=O [GW789449] | 46 | 7 | 0 | 0 | 54 | 33 | 68 | 45 | 21 | 7
32 | CN(c1ccccc1CNc1nc(Nc2ccc3c(c2)CC(=O)N3)ncc1C(F)(F)F)S(C)(=O)=O | 89 | 46 | 71 | 14 | 86 | 0 | 89 | 0 | 91.1 | 7
33 | Cn1ccc2ncnc(Oc3ccc(NC(=O)Nc4cccc(C(F)(F)F)c4)c(F)c3)c21 | 37 | 0 | 0 | 19 | 0 | 0 | 6 | 13 | 0 | 22
34 | Cc1cccc2c(-c3ccncc3)c(-c3ccc(F)cc3)nn12.Cl [GW461487] | 0 | 0 | 0 | 6 | 11 | 51 | 3 | 32 | 0 | 19
